# Test results from the supplement of paper PMC6089552.
# In all, about 3,200 compounds went through this assay and about 300 (9.4%) showed activity. The sample holds actives, similar compounds and a random draw of the others, so the mix is not that of the screen. A number with no mark means an inactive call.
# System: A673/TR/shEF
# Assay: cell viability (LOESS-normalised, relative to median of negative controls) (log2 ratio); higher = more viable cells (less compound effect), active = hit call of the paper (over 3 MAD below the median)
# Conditions: treatment time: 72 h
# Procedure, shortened: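 Viability of A673/TR/shEF Ewing sarcoma cells was determined by CellTiter-Glo luminescence. The cells, at 1,500 per well in 384-well plates, were grown with or without doxycycline from 24 h before compound addition to switch on EWS-FLI1 shRNA knockdown, then exposed for three days to library compounds at two or more concentrations or to DMSO controls. Signals were LOESS-corrected plate by plate, normalised to the negative-control median and log2-transformed.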
# [1] = 0.25 µM, library screen: screen1, EWS-FLI1 expression: high (no doxycycline)
# [2] = 0.25 µM, library screen: screen1, EWS-FLI1 expression: low (doxycycline-induced shRNA knockdown)
# [3] = 2.5 µM, library screen: screen1, EWS-FLI1 expression: high (no doxycycline)
# [4] = 2.5 µM, library screen: screen1, EWS-FLI1 expression: low (doxycycline-induced shRNA knockdown)
# [5] = 0.025 µM, library screen: screen1, EWS-FLI1 expression: high (no doxycycline)
# [6] = 0.025 µM, library screen: screen1, EWS-FLI1 expression: low (doxycycline-induced shRNA knockdown)
# [7] = 0.25 µM, library screen: screen2, EWS-FLI1 expression: high (no doxycycline)
# [8] = 0.25 µM, library screen: screen2, EWS-FLI1 expression: low (doxycycline-induced shRNA knockdown)
# [9] = 2.5 µM, library screen: screen2, EWS-FLI1 expression: high (no doxycycline)
# [10] = 2.5 µM, library screen: screen2, EWS-FLI1 expression: low (doxycycline-induced shRNA knockdown)
# [11] = 25 µM, library screen: screen1, EWS-FLI1 expression: high (no doxycycline)
# [12] = 25 µM, library screen: screen1, EWS-FLI1 expression: low (doxycycline-induced shRNA knockdown)
# [13] = 0.103 µM, library screen: screen3, EWS-FLI1 expression: high (no doxycycline)
# [14] = 0.103 µM, library screen: screen3, EWS-FLI1 expression: low (doxycycline-induced shRNA knockdown)
# [15] = 0.308 µM, library screen: screen3, EWS-FLI1 expression: high (no doxycycline)
# [16] = 0.308 µM, library screen: screen3, EWS-FLI1 expression: low (doxycycline-induced shRNA knockdown)
# [17] = 0.926 µM, library screen: screen3, EWS-FLI1 expression: high (no doxycycline)
# [18] = 0.926 µM, library screen: screen3, EWS-FLI1 expression: low (doxycycline-induced shRNA knockdown)
# [19] = 2.8 µM, library screen: screen3, EWS-FLI1 expression: high (no doxycycline)
# [20] = 2.8 µM, library screen: screen3, EWS-FLI1 expression: low (doxycycline-induced shRNA knockdown)
# [21] = 8.3 µM, library screen: screen3, EWS-FLI1 expression: high (no doxycycline)
# [22] = 8.3 µM, library screen: screen3, EWS-FLI1 expression: low (doxycycline-induced shRNA knockdown)
# [23] = 25 µM, library screen: screen3, EWS-FLI1 expression: high (no doxycycline)
# [24] = 25 µM, library screen: screen3, EWS-FLI1 expression: low (doxycycline-induced shRNA knockdown)
smiles,measurement,setting,value
CC(=O)O[C@@H]1CC[C@@]2(C)[C@H](CC[C@@H]3[C@@H]2C[C@H](OC(C)=O)[C@]2(C)[C@@H](C(C)=O)CC[C@@H]32)C1,cell viability (log2),[1],0.135
same,cell viability (log2),[2],0.117
same,cell viability (log2),[3],0.0696
same,cell viability (log2),[4],0.102
CC(C1OC(C)(C)C(O)C1O)[C@@H]1CC[C@]2(C)C3=CCC4C(C)(C)C(=O)CC[C@]4(C)C3CC[C@@]12C (some centres undefined),cell viability (log2),[1],0.062
same,cell viability (log2),[2],0.126
same,cell viability (log2),[3],0.148
same,cell viability (log2),[4],0.137
c1ccc(C2CN3CCSC3=N2)cc1 (centres undefined),cell viability (log2),[5],0.0711
same,cell viability (log2),[6],0.0575
same,cell viability (log2),[1],0.0459
same,cell viability (log2),[2],0.00911
same,cell viability (log2),[7],0.102
same,cell viability (log2),[8],0.0185
same,cell viability (log2),[3],-0.215 (active)
same,cell viability (log2),[4],0.107
same,cell viability (log2),[9],0.166
same,cell viability (log2),[10],0.00181
same,cell viability (log2),[11],-0.261 (active)
same,cell viability (log2),[12],0.0697
Brc1ccc([C@H]2CN3CCSC3=N2)cc1,cell viability (log2),[5],0.216
same,cell viability (log2),[6],0.000942
same,cell viability (log2),[1],0.234
same,cell viability (log2),[2],0.105
same,cell viability (log2),[7],-0.0213
same,cell viability (log2),[8],0.123
same,cell viability (log2),[3],-0.357 (active)
same,cell viability (log2),[4],-0.0691
same,cell viability (log2),[9],0.117
same,cell viability (log2),[10],0.109
same,cell viability (log2),[11],-0.468 (active)
same,cell viability (log2),[12],-0.309 (active)
c1ccc([C@H]2CN3CCSC3=N2)cc1,cell viability (log2),[5],0.0743
same,cell viability (log2),[6],0.0216
same,cell viability (log2),[13],0.103
same,cell viability (log2),[14],0.000516
same,cell viability (log2),[1],0.0991
same,cell viability (log2),[2],0.0737
same,cell viability (log2),[7],0.069
same,cell viability (log2),[8],0.0838
same,cell viability (log2),[15],0.127
same,cell viability (log2),[16],0.0938
same,cell viability (log2),[17],0.0997
same,cell viability (log2),[18],0.0447
same,cell viability (log2),[3],-0.0948 (active)
same,cell viability (log2),[4],0.0839
same,cell viability (log2),[9],0.126
same,cell viability (log2),[10],0.0627
same,cell viability (log2),[19],0.136
same,cell viability (log2),[20],0.0913
same,cell viability (log2),[21],0.12
same,cell viability (log2),[22],0.085
same,cell viability (log2),[11],-0.295 (active)
same,cell viability (log2),[12],-0.0899
same,cell viability (log2),[23],0.0427
same,cell viability (log2),[24],0.11
CC(=O)O[C@@H]1C=C[C@@]2(C)C(C[C@@H](OC(C)=O)[C@@]3(C)C4=CC(=O)O[C@@H](c5ccoc5)[C@]4(C)CCC23)C1(C)C (some centres undefined),cell viability (log2),[1],0.0555
same,cell viability (log2),[2],0.12
same,cell viability (log2),[3],0.1
same,cell viability (log2),[4],0.125
CC(=O)O[C@@H]1CC[C@@]2(C)C(=CC=C3[C@@H]4CC[C@H]([C@H](C)/C=C/[C@H](C)C(C)C)[C@@]4(C)CC[C@@H]32)C1,cell viability (log2),[1],0.0486
same,cell viability (log2),[2],0.129
same,cell viability (log2),[3],0.176
same,cell viability (log2),[4],0.156
[Cl][Pt+2][Cl].[NH2-].[NH2-],cell viability (log2),"0.025 µM, library screen: screen2, EWS-FLI1 expression: high (no doxycycline)",0.0701
same,cell viability (log2),"0.025 µM, library screen: screen2, EWS-FLI1 expression: low (doxycycline-induced shRNA knockdown)",0.092
same,cell viability (log2),[13],0.0436
same,cell viability (log2),[14],0.101
same,cell viability (log2),[1],0.0699
same,cell viability (log2),[2],0.0806
same,cell viability (log2),[7],0.126
same,cell viability (log2),[8],0.0568
same,cell viability (log2),[15],0.119
same,cell viability (log2),[16],0.0647
same,cell viability (log2),[17],0.132
same,cell viability (log2),[18],0.00232
same,cell viability (log2),[3],0.0557
same,cell viability (log2),[4],0.0761
same,cell viability (log2),[9],0.062
same,cell viability (log2),[10],0.0651
same,cell viability (log2),[19],0.0695
same,cell viability (log2),[20],0.05
same,cell viability (log2),[21],0.0685
same,cell viability (log2),[22],0.0664
same,cell viability (log2),"25 µM, library screen: screen2, EWS-FLI1 expression: high (no doxycycline)",0.079
same,cell viability (log2),"25 µM, library screen: screen2, EWS-FLI1 expression: low (doxycycline-induced shRNA knockdown)",0.0718
same,cell viability (log2),[23],0.135
same,cell viability (log2),[24],0.0626
CC(C)CCC[C@@H](C)[C@H]1CC[C@H]2[C@@H]3CC[C@H]4C[C@@H](O)CC[C@]4(C)[C@H]3CC[C@]12C,cell viability (log2),[1],0.0663
same,cell viability (log2),[2],0.113
same,cell viability (log2),[3],0.0848
same,cell viability (log2),[4],0.113
COC(=O)c1c(Cl)c(Cl)c(C(=O)OC)c(Cl)c1Cl,cell viability (log2),[1],0.0653
same,cell viability (log2),[2],0.0707
same,cell viability (log2),[3],0.0863
same,cell viability (log2),[4],0.122
CC1(C)C(=O)C=C[C@@]2(C)C1CC(=O)[C@@]1(C)C3=CC(=O)O[C@@H](c4ccoc4)[C@]3(C)CCC12 (some centres undefined),cell viability (log2),[1],0.0432
same,cell viability (log2),[2],0.0348
same,cell viability (log2),[3],0.201
same,cell viability (log2),[4],0.163
CCOC([O-])=Nc1c[n+](N2CCOCC2)no1,cell viability (log2),[1],0.0951
same,cell viability (log2),[2],0.0303
same,cell viability (log2),[7],0.227
same,cell viability (log2),[8],0.0663
same,cell viability (log2),[3],0.0784
same,cell viability (log2),[4],0.0384
same,cell viability (log2),[9],0.102
same,cell viability (log2),[10],0.116
CC1(C)O[C@H]2[C@H](O)C[C@](O)(C(N)=O)C[C@H]2O1,cell viability (log2),[1],-0.0199
same,cell viability (log2),[2],-0.00566
same,cell viability (log2),[3],0.076
same,cell viability (log2),[4],0.0924
Oc1ccc2c(c1)OC[C@]1(O)Cc3cc(O)c(O)cc3[C@H]21,cell viability (log2),[1],0.113
same,cell viability (log2),[2],0.129
same,cell viability (log2),[3],0.0951
same,cell viability (log2),[4],0.187
NC(C(=O)O)C(O)C(O)C(O)CO (centres undefined),cell viability (log2),[1],0.0607
same,cell viability (log2),[2],0.059
same,cell viability (log2),[3],0.025
same,cell viability (log2),[4],0.121
COc1ccccc1NC(=O)C1=C(C)NC(=O)NC1c1ccc(Cl)cc1 (centres undefined),cell viability (log2),[1],0.0563
same,cell viability (log2),[2],0.0447
same,cell viability (log2),[3],0.0428
same,cell viability (log2),[4],0.00886
O=C(CSc1nnc(Cc2ccccc2)o1)c1ccc(Cl)cc1,cell viability (log2),[1],0.0547
same,cell viability (log2),[2],0.0748
same,cell viability (log2),[3],0.133
same,cell viability (log2),[4],-0.101
C[C@H]1CC[C@@H](C(C)(C)O)CC2=C1CC[C@@H]2C,cell viability (log2),[1],-0.0585
same,cell viability (log2),[2],0.0603
same,cell viability (log2),[3],0.0212
same,cell viability (log2),[4],0.083
C[C@@H](Oc1cc(-c2cnn(C3CCNCC3)c2)cnc1N)c1c(Cl)ccc(F)c1Cl,cell viability (log2),[13],0.0466
same,cell viability (log2),[14],0.078
same,cell viability (log2),[15],0.0248
same,cell viability (log2),[16],0.0309
same,cell viability (log2),[17],0.0194
same,cell viability (log2),[18],0.0561
same,cell viability (log2),[19],-0.012
same,cell viability (log2),[20],0.0202
same,cell viability (log2),[21],-0.189 (active)
same,cell viability (log2),[22],0.0761
same,cell viability (log2),[23],-1.08 (active)
same,cell viability (log2),[24],-0.0839
